Compounds without any hit were thinned out: in the full panel of roughly 83,000, 20% have a hit.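 Assay: single dose, 48 h. Readout: percent growth (0 = no net growth; negative = cell death). Active: <10.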 A number with no mark means an inactive call. Activity calls are given as the source filed them.

Holding throughout (assay): NCI-60 one-dose screen, 48 h (100 = growth as untreated, 0 = no growth, -100 = all killed)
What all share (conditions): 10 µM unless noted

For experiment [1], the system named is HCT-15 colon.
The subject of experiment [2] is HT29 colon.
Experiment [3] relates to SNB-75 CNS.
Experiment [4] relates to SNB-19 CNS.
Experiment [5] has as its system U251 CNS.
Experiment [6] relates to SK-MEL-5 melanoma.
Experiment [7] has as its system UACC-62 melanoma.
Experiment [8] concerns LOX IMVI melanoma.
Experiment [9] deals with SK-MEL-28 melanoma.

On to `C#Cc1cccc(NC(=O)c2ccccc2NC(=O)C=C)c1`, for which the growth was 104% [8.25 µM] in [1]; 109% [8.25 µM] in experiment [2]; 75% [8.25 µM] in [3]; 94.1% [8.25 µM] in experiment [4]; 100% [8.25 µM] in experiment [5]; 99.5% [8.25 µM] in experiment [6]. For the same compound, the growth is 104% [8.25 µM] in experiment [7], 97.4% [8.25 µM] in [8] and 109% [8.25 µM] in experiment [9].

As for `O=C1/C(=C/c2ccccc2)SC(=S)N1CCc1ccc(O)cc1`, the growth is 100% in [1]; 102% in experiment [2]; 81.1% in experiment [3]; 90.4% in experiment [4]; 97.3% in experiment [5]; 97% in [6]. Further, the values for the growth in experiment [7], in experiment [8] and in experiment [9] were 77%, 89.2% and 103%, respectively.

`O=C1OCC2=C1C(c1ccncc1)c1cc3c(cc1N2CCO)OCO3` (stereo not given): the growth in experiment [1] was 103%; in experiment [2], 106%; in [3], 95.7%; in experiment [4], 100%; in experiment [5], 96.7%; in [6] it was 98.6%. Moreover, the values for the growth in experiment [7], in [8] and in experiment [9] were 94.9%, 99.9% and 102%, respectively.

With `COc1ccc(C(=O)COc2ccc(/C=C3\Oc4ccc(OC)cc4C3=O)cc2)cc1`, the growth is 102% in [1]; 110% in experiment [2]; 101% in experiment [3]; 92.7% in experiment [4]; 93% in experiment [5]; 97.5% in experiment [6]. Also, the growth in experiment [7] was 90.1%; in experiment [8], 77.3%; in experiment [9], 137%.

As to `COc1ccccc1NS(=O)(=O)c1ccc2oc(SC(C)C)nc2c1`, the growth in experiment [1] is 125%; in experiment [2], 96.3%; in experiment [3], 102%; in [4], 93.7%; in [5], 138%; in [6], 49.9%. Also, the growth is 59.9% in [7], 146% in experiment [8] and 115% in experiment [9].

In the case of `C#CCOc1ccc2ncnc(Nc3cccc(CNC(=O)CCl)c3)c2c1`, the growth was 45.2% [8.25 µM] in experiment [1]; 35% [8.25 µM] in experiment [2]; 15.5% [8.25 µM] in [3]; 60.7% [8.25 µM] in [4]; 10.1% [8.25 µM] in experiment [5]; 14.5% [8.25 µM] in experiment [6]. Also, the figures for the growth in [7], in [8] and in experiment [9] were 40.3% [8.25 µM], 53.9% [8.25 µM] and 69% [8.25 µM], respectively.

On to `COc1ccc(-n2nc(C)c3c(Nc4ccc(NC(=O)Nc5cccc(C(F)(F)F)c5)cc4)ncnc32)cc1`, for which the growth in experiment [1] was 2.47% (active); in experiment [2] it was 1.63% (active); in experiment [3], -7.61% (active); in experiment [4], 12%; in [5], -49.7% (active); in experiment [6], -66.5% (active). Further, the growth in [7] is 3.5% (active); in experiment [8], -81.9% (active); in [9], 11.6%.

As to `COc1ccc(-n2nc(C)c3c(Nc4ccc(NC(=O)Nc5c(Cl)cccc5Cl)cc4)ncnc32)cc1`, the growth in [1] was 72.2%; in experiment [2], 31.4%; in experiment [3], 55.9%; in experiment [4], 79.4%; in experiment [5], 63.3%; in [6], 5.92% (active). The values for the growth in experiment [7], in [8] and in experiment [9] were 46.7%, 39.1% and 81.9%, respectively.

Take `FC(F)(F)c1ccc(-c2cn3nc(-c4c[nH]c5ccc(Br)cc45)sc3n2)cc1`: the growth was 70.6% in [1]; 97.4% in [2]; 86.1% in [3]; 100% in experiment [4]; 92.2% in [5]; 96.3% in [6]. Further, the growth in experiment [7] was 84.8%; in experiment [8], 88.2%; in experiment [9] it was 111%.

On to `COC(=O)c1ccc2oc(NC(=O)c3ccc(Nc4ccc([N+](=O)[O-])cc4C)c([N+](=O)[O-])c3)nc2c1`, for which the growth in experiment [1] was 104%; in experiment [2], 96.8%; in experiment [3] it was 97.5%; in experiment [4], 99%; in experiment [5] it was 101%; in [6], 93.6%. The values for the growth in experiment [7], in experiment [8] and in experiment [9] were 100%, 99.7% and 108%, respectively.

As to `Cn1ccnc1C(=O)/C=C/c1ccccc1`, the growth in [1] was 20.4%; in [2] it was 1.12% (active); in experiment [3], 12.9%; in experiment [4], 42.2%; in experiment [5], 25%; in experiment [6], 15%. The results for the growth in experiment [7], in experiment [8] and in experiment [9] were 43.1%, 18.3% and 30.1%, respectively.

Turning to `O=C(Cc1ccccc1Nc1c(Cl)cccc1Cl)NN1C(=O)/C(=C/c2ccc(Br)cc2)SC1=S`, the growth is 104% in [1]; 109% in [2]; 86.4% in experiment [3]; 105% in [4]; 102% in [5]; 98.6% in experiment [6]. The growth in experiment [7] was 101%; in [8] it was 97.5%; in experiment [9] it was 105%.

For the compound `COc1cccc(/C=N/NC(=O)c2ccccc2Nc2ccnc(C(F)(F)F)c2)c1O`, the growth is 28.4% in experiment [1]; 51.3% in experiment [2]; 19.6% in experiment [3]; 21.1% in experiment [4]; 17.1% in experiment [5]; -33.1% (active) in experiment [6]. Also, the growth in experiment [7] is -24.2% (active); in experiment [8], 4.88% (active); in [9], 23%.

Turning to `O=C(N(c1ccccc1)c1ccccc1)n1ccc2nc(Cl)nc(Cl)c21`, the growth in [1] is 45.1%; in experiment [2] it was 24.6%; in [3], 38.3%; in experiment [4], 58.5%; in experiment [5], 59.6%; in experiment [6], 64.9%. In addition, the growth in experiment [7] was 51.9%; in [8] it was 72.1%; in experiment [9], 80.4%.

On to `C(=N/Nc1ncc(-c2cc3cc(-c4ccccc4)ccc3o2)s1)/c1cccs1`, for which the growth in [1] was 99.2%; in [2], 99.6%; in experiment [3], 100%; in experiment [4], 99.3%; in experiment [5] it was 99.5%; in experiment [6], 96.8%. Also, the results for the growth in experiment [7], in [8] and in [9] were 90.7%, 98.7% and 96.1%, respectively.

For the origin of these results see PubChem BioAssay (NCI).
